Assay [1] is described as follows: qHTS assay to identify small molecule antagonists of the androgen receptor (AR) signaling pathway using the MDA cell line in the presence of 0.5 nM R1881 - cell viability counter screen (AID 1259242). Note: nearly all actives have a fitted effect of over 45% in size. The gist of the method: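 Viability of MDA-kb2 cells was multiplexed with the luciferase AR readout; after 16 hr with compounds and R1881 at 0.5 nM final, CellTiter-Fluor fluorescence was recorded.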
(In general: qHTS replaces the single test concentration by a dilution series.)

Assay [2] concerns the target Androgen receptor (Homo sapiens) (UniProt P10275). As to the kind of experiment: qHTS assay to identify small molecule antagonists of the androgen receptor (AR) signaling pathway using the MDA cell line in the presence of 0.5 nM R1881 (AID 1259243). Note: nearly all actives have a fitted effect of over 50% in size. The gist of the method:
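Reporter cells cultured without CO2 receive test chemicals, then 0.5 nM R1881 final; after 16 hr at 37C, ONE-Glo is added and light output recorded.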

In assay [3] the target is Estrogen receptor (Homo sapiens) (UniProt P03372). The assay is described as follows: qHTS assay to identify small molecule antagonists of the estrogen receptor alpha (ER-alpha) signaling pathway using the BG1 cell line in the presence of 0.1 nM 17-beta-estradiol (AID 1259244). Note: nearly all actives have a fitted effect of over 50% in size. A digest of the protocol:
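Estradiol at 0.1 nM (final) stimulates the endogenous ER-alpha of VM7Luc4E2 cells carrying an ERE-driven luciferase; compounds are co-incubated 22 h at 37C and luciferase output quantified by luminescence.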

The nature of assay [4]: qHTS assay to identify small molecule HDAC inhibitors (AID 1259364).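 Note: wild-type HCT-116 cells with endogenous class I/II HDAC activity; top concentration of the series differs between compounds; nearly all actives have a fitted effect of over 45% in size.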 The gist of the method: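 Read-out: luminescence of HDAC-Glo I/II reagent, 30 min RT, reflecting class I/II deacetylase activity in whole HCT-116 cells pre-exposed 2 h to DMSO-dissolved compounds.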
A short description of assay [5]: qHTS assay to identify small molecule agonists of the sonic hedgehog signaling (Shh) pathway - cell viability counter screen (AID 1259366). Note: nearly all actives have a fitted effect of over 50% in size. The gist of the method: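 Compounds in DMSO were pin-transferred onto 3T3 Gli1-Luc cells that had settled 4hr; plates then stood 24hr at 37C and 5% CO2. One hour before the end, CellTiter-Fluor was added and fluorescence recorded.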

A short description of assay [6]: qHTS assay to identify small molecule antagonists of the sonic hedgehog signaling (Shh) pathway - cell viability counter screen (AID 1259367). Note: nearly all actives have a fitted effect of over 55% in size. A digest of the protocol:
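Cells: 3T3 Gli1-Luc, 2,000/well, 4 hr pre-incubation. Compounds in DMSO, then conditioned medium. Incubation 24 hr, 37C, 5% CO2. CellTiter-Fluor at 23 hr, 1 hr, fluorescence.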

Assay [7] is described as follows: qHTS assay to identify small molecule agonists of the sonic hedgehog signaling (Shh) pathway (AID 1259368; calls by dose curve;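 note: NIH/3T3-derived 3T3Gli1-Luc cells carrying a stable Gli1-driven firefly luciferase reporter; series mostly up to about 92 µM; nearly all actives have a fitted effect of over 15% in size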). A digest of the protocol:
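A Gli1 transcriptional response element controlled firefly luciferase in 3T3Gli1-Luc cells. Compounds and a positive control were added 4 hr after plating, and cells were incubated a further 24 hr at 37 C before luminescence detection.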

The nature of assay [8]: qHTS assay to identify small molecule antagonists of the sonic hedgehog signaling (Shh) pathway (AID 1259369; calls by dose curve; note: nearly all actives have a fitted effect of over 45% in size; note: potency is the fitted concentration of half-maximal effect). The gist of the method:
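For antagonist detection, the reporter line received test compounds together with conditioned medium, incubated 24hr at 37 C, 5% CO2, then luminescence was recorded following 30min room-temperature luciferase reagent incubation.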

Assay [9] is described as follows: qHTS assay to identify small molecule HDAC inhibitors - cell viability counter screen (AID 1259365). Note: series mostly up to about 92 µM; nearly all actives have a fitted effect of over 50% in size. The gist of the method: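 HCT-116 wild-type, overnight attachment; 2hr drug exposure, 37C; CellTiter-Glo luminescent ATP readout after 30min RT.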
Assay [10] in a line: qHTS assay to identify small molecule phospholipidosis (PLD) inducers (AID 1259344; active = well fitted curve in the direction sought with a large enough effect; an effect the other way counts as inactive or inconclusive). A digest of the protocol:
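Phospholipidosis is scored by imaging LipidTOX-stained pits in HepG2 cells exposed to compound for 24 h at 37 C; pit counts and integrated intensities per well and per cell serve as outputs.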

Where “and” joins values, the source holds several entries; their conditions need not be identical. Equal values may be shown once. Inconclusive results are not listed. Some structures have more than one record in an assay (separate samples or runs), and their calls can disagree. Calls of active or inactive are those of the source. Unless noted, calls come from the whole dose curve; as a rule, active = well fitted curve in the direction sought with a large enough effect in the repeat runs; inconclusive = weak or mixed curves; inactive = no such curve, though single readings can be large; an effect the other way counts as inactive or inconclusive.

Androgen receptor (Homo sapiens), sequence (P10275 whole entry, looked up): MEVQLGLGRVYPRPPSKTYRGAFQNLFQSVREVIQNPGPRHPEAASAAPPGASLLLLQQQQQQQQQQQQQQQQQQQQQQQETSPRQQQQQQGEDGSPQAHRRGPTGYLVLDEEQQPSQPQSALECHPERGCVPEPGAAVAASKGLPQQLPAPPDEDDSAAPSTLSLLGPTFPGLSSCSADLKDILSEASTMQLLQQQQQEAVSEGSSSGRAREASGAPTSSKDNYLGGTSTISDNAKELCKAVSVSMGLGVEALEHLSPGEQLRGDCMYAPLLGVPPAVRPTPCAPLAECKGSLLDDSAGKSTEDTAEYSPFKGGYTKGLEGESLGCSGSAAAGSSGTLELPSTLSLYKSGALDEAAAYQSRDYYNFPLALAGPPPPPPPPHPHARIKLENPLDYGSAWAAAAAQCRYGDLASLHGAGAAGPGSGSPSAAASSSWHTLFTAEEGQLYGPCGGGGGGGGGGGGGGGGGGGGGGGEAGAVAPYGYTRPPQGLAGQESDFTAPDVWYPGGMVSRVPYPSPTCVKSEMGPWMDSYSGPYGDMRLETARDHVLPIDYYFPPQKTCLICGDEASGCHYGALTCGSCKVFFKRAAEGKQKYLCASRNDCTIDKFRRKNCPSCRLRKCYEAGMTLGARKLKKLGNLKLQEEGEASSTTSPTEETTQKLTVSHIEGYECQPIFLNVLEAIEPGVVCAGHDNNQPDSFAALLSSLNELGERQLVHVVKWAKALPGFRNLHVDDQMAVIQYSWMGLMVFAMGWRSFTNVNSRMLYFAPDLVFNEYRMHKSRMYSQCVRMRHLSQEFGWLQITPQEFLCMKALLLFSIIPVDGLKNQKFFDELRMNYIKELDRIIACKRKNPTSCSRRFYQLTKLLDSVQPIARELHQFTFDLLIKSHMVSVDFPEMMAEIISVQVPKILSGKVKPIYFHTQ
Estrogen receptor (Homo sapiens), sequence (P03372 whole entry, looked up): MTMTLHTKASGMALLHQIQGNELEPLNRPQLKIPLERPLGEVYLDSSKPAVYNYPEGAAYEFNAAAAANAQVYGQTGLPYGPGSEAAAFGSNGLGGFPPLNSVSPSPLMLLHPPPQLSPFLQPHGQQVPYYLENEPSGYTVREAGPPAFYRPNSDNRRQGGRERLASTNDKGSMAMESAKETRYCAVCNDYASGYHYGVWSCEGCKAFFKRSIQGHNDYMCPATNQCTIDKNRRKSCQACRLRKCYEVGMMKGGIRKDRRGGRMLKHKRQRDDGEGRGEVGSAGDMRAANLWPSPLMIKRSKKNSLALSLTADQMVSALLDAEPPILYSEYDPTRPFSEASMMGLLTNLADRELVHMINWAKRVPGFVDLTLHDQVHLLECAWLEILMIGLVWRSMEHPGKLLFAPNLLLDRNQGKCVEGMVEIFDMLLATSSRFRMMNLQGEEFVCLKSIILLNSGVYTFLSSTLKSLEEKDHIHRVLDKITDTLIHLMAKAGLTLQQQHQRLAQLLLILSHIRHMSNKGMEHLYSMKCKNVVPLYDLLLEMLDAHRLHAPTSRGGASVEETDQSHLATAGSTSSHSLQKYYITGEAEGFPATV

With `O=[N+]([O-])c1ccccc1C(F)(F)F`, the Potency entry in [1], in assay [2], in [3], in assay [4], in assay [5] and in assay [6] was “inactive” throughout. Also, the Potency entry in assay [7] and in assay [8] was “inactive” throughout.
`CC(=O)OC(C)(C)C1CC=C(C)CC1` (stereo unspecified): the Potency entry in [1], in [3], in assay [4], in [9], in assay [5] and in assay [6] was “inactive” throughout. Also, the Potency entry in assay [7] and in assay [8] was “inactive” throughout.
Regarding `O=[N+]([O-])c1cc(C(F)(F)F)ccc1Cl`, the Potency entry in [1], in assay [2], in assay [4], in [9], in assay [5] and in assay [6] was “inactive” throughout. Besides, the Potency entry in [7] and in assay [8] was “inactive” in each case.
In the case of `COc1cc(NC(=O)CC(C)=O)c(OC)cc1Cl`, the Potency result in [1], in [3], in [4], in [9], in [5] and in assay [6] was “inactive” throughout. Also, the Potency result in [7] and in assay [8] was “inactive” each time.
Consider `CC1(C)C(=O)N(Cl)C(=O)N1Cl`, for which the Potency result in assay [1], in [3], in [4], in [9], in assay [5] and in assay [6] was “inactive” throughout. The Potency result in [7] and in assay [8] was “inactive” in each case.
Turning to `CCCCCCCC(=O)O`, the Potency entry in assay [1], in [3], in assay [4], in assay [9], in assay [5] and in [6] was “inactive” throughout. For the same molecule, the Potency result in assay [7] and in assay [8] was “inactive” each time. For the same molecule, in assay [10], the molecule was classed as inactive.
Regarding `OB(O)O`, the Potency entry in [1], in assay [3], in assay [4], in [9], in assay [5] and in assay [6] was “inactive” in each case. The Potency entry in assay [7] and in assay [8] was “inactive” throughout. Also, the result in assay [10] was inactive.
Consider `Nc1nc(N)c2nc(-c3ccccc3)c(N)nc2n1`, for which the Potency result in [1], in assay [2], in assay [3], in assay [4], in assay [9] and in assay [6] was “inactive” each time. The Potency result in [7] is “inactive”. Besides, in [10], the molecule was called inactive. In addition, in [8], the Potency was 24.6 µM (active) and 30.6 µM (active).
With `CN=C(NC#N)NCCSCc1nc[nH]c1C`, the Potency result in [1], in assay [3], in assay [4], in assay [9], in assay [5] and in assay [6] was “inactive” each time. In addition, the Potency result in assay [7] and in assay [8] was “inactive” in each case. Further, the outcome in assay [10] was inactive.
Consider `COc1ccc([C@@H]2CC(=O)c3c(O)cc(O[C@@H]4O[C@H](CO[C@@H]5O[C@@H](C)[C@H](O)[C@@H](O)[C@H]5O)[C@@H](O)[C@H](O)[C@H]4O)cc3O2)cc1OC`, for which the Potency entry in assay [1], in [3], in [4], in assay [9], in assay [5] and in [6] was “inactive” throughout. The Potency result in [7] and in [8] was “inactive” in each case.
Turning to `CCCCC(=O)O`, the Potency result in assay [1], in assay [3], in [4], in assay [5], in [6] and in assay [7] was “inactive” each time. In addition, in assay [8], the Potency entry is “inactive”. Moreover, the result in assay [10] was inactive.
For `CC(C=O)Cc1ccc(C(C)(C)C)cc1` (stereo unspecified), the Potency result in assay [1], in assay [2], in [4], in assay [9], in [5] and in assay [6] was “inactive” throughout. For the same molecule, the Potency result in assay [7] and in assay [8] was “inactive” in each case.
Consider `C=CC(C)(C)C`, for which the Potency entry in assay [1], in assay [3], in assay [4], in [9], in assay [5] and in assay [6] was “inactive” in each case. Moreover, the Potency entry in [7] and in assay [8] was “inactive” in each case.
As for `O=C(c1ccccc1)c1ccc(O)c(O)c1O`, the Potency entry in assay [1], in [3], in assay [4], in [9] and in [7] was “inactive” in each case. The Potency in [8] was 54.9 µM (active).
As for `C[Si](C)(C)N[Si](C)(C)C`, the Potency result in assay [1], in [3], in assay [4], in assay [5], in assay [6] and in [7] was “inactive” in each case. The Potency result in assay [8] was “inactive”.
In the case of `COCN(COC)c1nc(N(COC)COC)nc(N(COC)COC)n1`, the Potency result in assay [1], in assay [3], in assay [4], in assay [5], in [6] and in assay [7] was “inactive” throughout. Besides, the Potency entry in assay [8] was “inactive”.
In the case of `Nc1cccc(N)n1`, the Potency entry in [1], in assay [3], in assay [4], in assay [9], in [5] and in assay [6] was “inactive” each time. The Potency entry in assay [7] and in assay [8] was “inactive” each time.
With `O=C(O)C1=NN(c2ccc(S(=O)(=O)O)cc2)C(=O)C1`, the Potency result in assay [1], in [3], in assay [4], in assay [9], in assay [5] and in assay [6] was “inactive” in each case. Besides, the Potency result in [7] and in [8] was “inactive” each time.
Regarding `OCC(CO)(CO)CO`, the Potency result in [1], in assay [3], in assay [4], in assay [5], in assay [6] and in assay [7] was “inactive” throughout. Moreover, the Potency entry in assay [8] is “inactive”.
As for `CCCCCCCCC(=O)O`, the Potency result in [1], in assay [3], in assay [4], in assay [5], in [6] and in assay [7] was “inactive” throughout. In addition, the Potency result in [8] is “inactive”.
For `N#CCC(=O)O`, the Potency entry in assay [1], in assay [3], in [4], in assay [5], in assay [6] and in assay [7] was “inactive” throughout. The Potency result in [8] is “inactive and 54.5 µM (active)”.
On to `O=C1C(N(CO)C(=O)NCO)N(CO)C(=O)N1CO` (stereo unspecified), for which the Potency result in [1], in assay [3], in assay [4], in assay [5], in assay [6] and in assay [7] was “inactive” throughout. Further, in assay [8], the Potency entry was “inactive”.
On to `C1CCCNCC1`, for which the Potency result in [1], in [3], in [4], in [9], in [5] and in [6] was “inactive” each time. For the same molecule, the Potency result in [7] and in [8] was “inactive” each time.
As to `CC(=O)C(C)C`, the Potency result in [1], in [3], in [4], in [9], in assay [5] and in assay [6] was “inactive” throughout. For the same molecule, the Potency entry in [7] and in assay [8] was “inactive” each time.
Consider `CCCCCCCCCCCCCC(=O)O`, for which the Potency entry in [1], in [3], in assay [4], in [9], in assay [5] and in [6] was “inactive” each time. The Potency entry in assay [7] and in assay [8] was “inactive” in each case.
For `CC(=O)c1nccs1`, the Potency result in assay [1], in assay [3], in assay [4], in assay [9], in [5] and in assay [6] was “inactive” throughout. Also, the Potency entry in assay [7] and in assay [8] was “inactive” in each case.
As to `COc1c2ccoc2cc2oc(=O)ccc12`, the Potency result in [1], in [3], in assay [4], in assay [5], in [6] and in assay [7] was “inactive” in each case. The Potency result in assay [8] was “inactive”.

The record behind these values is PubChem BioAssay (Tox21).
